# In the library only some 11% were active in any assay of this set; here they are far more common.
# NIH3T3 tox: NIH 3T3 cell cytotoxicity; NIH 3T3 viability, CellTiter-Glo ATP luminescence, 48-72 h; hit rate 4.3% among 94,000; Potency, µM (doses to about 96.7 µM), most hits filed as inhibitors; also: nearly all actives have a fitted effect of over 55% in size
#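 Cells were seeded at 400 per well, treated with pin-transferred compound, and kept 48 or 72 hr at 37 °C before CellTiter-Glo addition and luminescence imaging of cellular ATP.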
# Luciferase inh: Photinus pyralis luciferase inhibition | P08659 | purified P. pyralis luciferase, luminescence, biochemical | Potency, µM (series often up to 115 µM), most hits filed as inhibitors | hit rate 2.5% among 76,000; also: nearly all actives have a fitted effect of over 65% in size
# Target sequence (P08659 whole entry, looked up): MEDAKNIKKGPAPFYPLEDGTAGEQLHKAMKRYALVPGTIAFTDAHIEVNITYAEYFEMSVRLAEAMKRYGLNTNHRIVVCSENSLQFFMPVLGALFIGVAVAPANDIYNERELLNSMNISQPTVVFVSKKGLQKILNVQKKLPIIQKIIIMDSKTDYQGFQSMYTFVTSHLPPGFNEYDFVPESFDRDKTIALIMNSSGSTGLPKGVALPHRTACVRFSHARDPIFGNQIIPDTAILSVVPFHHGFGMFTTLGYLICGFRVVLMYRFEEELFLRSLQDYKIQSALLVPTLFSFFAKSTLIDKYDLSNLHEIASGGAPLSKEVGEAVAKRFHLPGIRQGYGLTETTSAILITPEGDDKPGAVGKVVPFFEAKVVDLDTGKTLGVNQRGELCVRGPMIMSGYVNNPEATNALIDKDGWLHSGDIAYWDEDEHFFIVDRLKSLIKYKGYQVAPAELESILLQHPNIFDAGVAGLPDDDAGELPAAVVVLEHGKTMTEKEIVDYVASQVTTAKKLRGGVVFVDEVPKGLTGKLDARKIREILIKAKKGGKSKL
#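 Biochemical qHTS: compound (6-point titration) added to 10uM D-luciferin plus 10uM ATP in Tris acetate pH 7.5 buffer with Mg, Tween-20 and BSA, then purified enzyme at 10nM; light output imaged.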
# HEK293 tox: cytotoxic compounds in HEK 293 cells; HEK 293 viability, ATP luminescence (CellTiter-Glo), 48-72 h; Potency, µM (titrated, usually from 115 µM), most hits filed as inhibitors; hit rate 6.6% among 94,000; also: nearly all actives have a fitted effect of over 60% in size
#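 HEK 293 cells at 250 cells/well were exposed to compounds by pintool transfer for 48 or 72 hr at 37 degree Celsius, 5% CO2. Viability was read as ATP-coupled luminescence with CellTiter-Glo after 10 min at room temperature.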
# hNpr1 antagonist: antagonists of human natriuretic peptide receptor Npr1; AID 1347048; HEK293 hNpr1 GloSensor cGMP, ANP-stimulated luminescence; hit rate 1.6% among 76,000; Potency, µM (series often up to 46.3 µM), most hits filed as inhibitors; calls by dose curve; also: nearly all actives have a fitted effect of over 60% in size
#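 Compound pre-incubated 30 min at room temperature on GloSensor-loaded HEK293 cells stably carrying hNpr1 and the pGS-40F cGMP biosensor. Stimulation uses hNppA at 0.1 nM final; luminescence is taken at baseline and 20 min post-agonist.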
# Hits are given with their value; i = inactive; ? = inconclusive; nt = no result given; ! = not confirmed by another sample. Unless noted, calls follow the shape of the dose curve; as a rule, active = well fitted curve in the direction sought with a large enough effect; inconclusive = small, poorly fitted or top-dose-only effect, or another doubt; inactive = no such curve, though single readings can be large; an effect the other way counts as inactive or inconclusive.
SMILES,NIH3T3 tox,Luciferase inh,HEK293 tox,hNpr1 antagonist
O=C(NC1CCCC1)c1cc(C2CC2)nc2onc(C3CCNCC3)c12,i,nt,i,nt
Cc1cccc(C(=O)N2CCC3(CC2)CC(CC(=O)N2CCOCC2)CCO3)c1 (stereo not given),i,i,i,i
COc1ccc(N2CC3CCC(C2)N3Cc2ccc(C#N)cc2)cc1,i,nt,i,nt
CNC(=O)c1cccc(-c2cnc(Nc3cccnc3)c3c2CCO3)c1,?,25µM,?,i
O=C(c1cccc(F)c1)N1CCN(C(=O)c2nnn3c2COC(c2ccccc2)C3)CC1 (stereo not given),i,i,?,i
CCCCCNc1ncnc2c1CN(c1cccnc1)C(=O)CN2C,i,nt,i,nt
Cc1noc(C)c1-c1cc2c(cc(C)n2C)c(NCCN(C)C)n1,?,i,?,i
CCN1c2cc(C(=O)Nc3cccc(Br)c3)ccc2C(=O)N2CCCCCC21 (stereo not given),28.2µM,i,17.8µM,i
COc1ccc(C2Cn3nnc(C(=O)N4CCC(C(=O)Nc5cccc(Cl)c5)CC4)c3CO2)cc1 (stereo not given),i,i,i,i
CN(c1ccccc1)c1cc(=O)c2ccnc(N3CCN(c4ccccn4)CC3)c2o1,?,i,35.5µM,i
COC[C@H]1CCCN1Cc1cn(Cc2ccccc2)nc1-c1cc2ccccc2o1,?,?,?,i
Cc1ccc2oc([C@H]3CCN(Cc4cccc(Cl)c4)C3)nc2c1,?,i,?,i
CCN(CC)C(=O)c1cccc2c1CCN2C(=O)Nc1cccc(C)c1,?,i,?,i
Cc1ccsc1CN1CCc2c(sc3ncnc(N(C)C)c23)C1,?,i,?,i
CN(Cc1ccc(F)cc1)c1ccc2ncc(Nc3ccc4c(c3)OCCO4)n2n1,?,i,39.8µM,i
COCC(=O)N[C@H]1C[C@@H](Cc2cc(CN(C)Cc3ccccc3)on2)C1(C)C,?,i,?,i
Cc1cc(Cl)c2oc(C(=O)N(Cc3c(C)nn(C)c3C)C3CC3)c(C)c2c1,?,28µM,?,7.9µM
CC(=O)NC1CC2(CCN(C(=O)C3CCN(C)CC3)CC2)c2ccccc21 (stereo not given),35µM,nt,45µM,nt
CCOc1ccc(CN2CC(Oc3ccccc3C(=O)NC3CC3)C2)cc1,i,i,?,i
CCc1cccc(NC(=O)C2CCN(C(=O)c3nnn4c3COC(c3ccc(C)cc3)C4)CC2)c1 (stereo not given),22.4µM,35.5µM,10µM,i
O=C1COc2ccc(Nc3ccccc3F)nc2CN1Cc1ccc(F)cc1,?,i,79µM,i
CC(=O)N1CCCC1C(=O)N1CCC(N2Cc3ccccc3C2=O)CC1 (stereo not given),i,nt,i,nt
CSc1ccc(-c2cccc(CN3CCC(N[S+](=O)([O-])c4ccc(C)cc4)CC3)c2)cc1,14µM,nt,20µM,nt
Cc1nn(-c2ccccc2)c2c1C(C1CC1)N(C1CCN(Cc3ccccc3)CC1)C2=O (stereo not given),i,nt,i,nt
COc1cccc(-c2cc3c(=O)n(CCNC(=O)c4cc(C)cc(C)c4)ccn3n2)c1,i,?,i,i
SMILES,NIH3T3 tox,Luciferase inh,HEK293 tox,hNpr1 antagonist
c1coc(-c2nnc([C@H]3CCN(Cc4cccs4)C3)o2)c1,i,70.8µM,i,i
O=[S+]([O-])(CCC(F)(F)F)NC1CCN(Cc2cccc(-c3cccs3)c2)CC1,22µM,nt,?,nt
CCN1CCN(C(=O)c2cc(-c3ccc(C)cc3)cn2CC)CC1,?,i,?,i
COc1cccc(CNC(=O)C2CCN(C(=O)c3ncn4c3COC(c3ccc(F)cc3)C4)CC2)c1 (stereo not given),i,?,i,i
Cc1nc(CN2C[C@H](C(=O)Nc3cccc(Cl)c3)C[C@@H]2c2ccc(F)cc2)cs1,50.1µM,i,50.1µM,?
c1ccc(C2=NOC3(CCN(Cc4c[nH]c5ccccc45)CC3)C2)cc1,?,nt,45µM,nt
COc1ccc(S(=O)(=O)N2CCOC[C@H](Oc3ccccc3)C2)cc1,?,i,63µM,i
Cc1noc(C)c1-c1cc2c(cc(C)n2CCN(C)C)c(-c2ccnn2C)n1,45µM,i,?,i
CNC(=O)c1cc(C2CC2)nc2onc(C3CCN(C(=O)Cc4ccc(OC)cc4)C3)c12 (stereo not given),i,nt,i,nt
COc1ccccc1N1CCCc2ncc(C(=O)N(C)Cc3ccccc3)cc21,?,i,100µM,i
O=c1n(-c2ccc([N+](=O)[O-])cc2)nc2n1CCN(Cc1cccc3ccccc13)C2,?,i,?,i
CC(C)NC(=O)c1ccc2nc(-c3ccccn3)oc2c1,?,nt,44.7µM,nt
O=[S+]1([O-])NC2(CCN(Cc3ccccc3C(F)(F)F)C2)CNc2ccccc21 (stereo not given),?,i,40µM,i
Cc1nn(-c2ccccc2)c2c1C(C)N(C1CCN(C(=O)c3ccccc3)C1)C2=O (stereo not given),?,nt,44.7µM,nt
O=C(NC1CCCc2c1[nH]c1c(Cl)cccc21)c1n[nH]c2c1CCC2 (stereo not given),28µM,i,?,i
COc1ccc(C(=O)N2CCN(C(=O)c3nc4cccnc4n(-c4ccccc4OC)c3=O)CC2)cc1,i,nt,i,nt
CC(C)(C)c1ccc(C(=O)Nc2nc3c(s2)C[C@@H]2[C@](C)(CO)[C@H](O)CC[C@@]2(C)[C@@H]3CC(=O)N2CCOCC2)cc1,35µM,i,?,i
O=C1NCCCCCCN(Cc2ccncc2)[C@@H]2CN(S(=O)(=O)c3cccc(F)c3)CC[C@H]12,i,i,i,i
O=C(NCCc1ccccc1)C1CCc2nnc(C3CCN([S+](=O)([O-])c4ccccc4Cl)CC3)n21 (stereo not given),i,nt,i,nt
COc1ccc(C2Cn3cnc(C(=O)N4CCC(C(=O)NCC5CC5)CC4)c3CO2)cc1 (stereo not given),i,i,i,i
Cc1oc2c(c1C(=O)N1CCN(C3CCCC3)CC1)CN(Cc1cccc(F)c1)CC2,i,i,?,i
COc1cccc(-c2cc(C3CCN(C(=O)Nc4ccccc4C(F)(F)F)CC3)[nH]n2)c1,31.6µM,i,22.4µM,i
CC(=O)c1ccc(NC(=O)O[C@@H]2CO[C@H]3[C@@H]2OC[C@@H]3NC(=S)NC2CCCCC2)cc1,i,i,79.4µM,i
O=C(NC1CC1)c1ccc2nnc(-c3ccoc3)n2c1,i,nt,i,nt
Cc1ccc2nc(C3CCCN(Cc4ccccc4)C3)[nH]c(=O)c2c1 (stereo not given),?,i,63.1µM!,i
SMILES,NIH3T3 tox,Luciferase inh,HEK293 tox,hNpr1 antagonist
Cc1ccccc1C(=O)N(C)C1CCCc2ccccc21 (stereo not given),?,i,89.1µM,i
COc1cccc(F)c1-c1ncc2c(n1)OCCN(c1cccc(C(F)(F)F)c1)C2=O,?,i,?,i
O=C(NCCCc1ccccc1)c1cn2cc(-c3ccc(F)cc3)sc2n1,20µM,nt,?,nt
CCOc1ccc(C(=O)NC2CCCN(c3cc(-c4ccccc4)[nH]n3)C2)cc1 (stereo not given),?,?,?,i
O=C(CCC1CCCN(S(=O)(=O)c2ccccc2)C1)NCC1CCCCC1 (stereo not given),?,i,?,?
COc1ccc(N2CC3CCC(C2)N3Cc2ccc(Cl)cc2)cc1,i,nt,?,nt
Cc1cc(-c2cc3c(cn2)CN(CC2CCOCC2)CCN3)ccn1,?,?,?,i
O=C(NCc1ccccc1)c1ccccc1OC1CN(Cc2ccc(F)c(F)c2)C1,40µM,i,?,i
O=C1NC2(CCCN(C(=O)c3ccc4c(c3)OCO4)C2)COc2ccccc21 (stereo not given),?,i,40µM,i
